# Laboratory results as given in PubChem BioAssay (Tox21).
# Where “and” joins values, the source holds several entries; their conditions need not be identical. Equal entries are not always repeated. Results filed as inconclusive are left out. Where a call stands in place of a potency, no number is given. More than one record can exist for a structure, and the calls need not agree. Calls of active or inactive are those of the source. The call rests on the fitted dose curve; in most records, active means well fitted inhibition curve with a large enough effect in the repeat runs; inconclusive means weak or mixed curves, or effect the other way; inactive means no such curve, though single readings can be large or run the other way.
# Molecular target: Nuclear receptor ROR-gamma (Homo sapiens) (UniProt P51449)
# Test: qHTS assay to identify small molecule antagonists of the retinoid-related orphan receptor gamma (ROR-gamma) signaling pathway (AID 1159521; further: nearly all actives have a fitted effect of over 50% in size; on activity change, negative = inhibition: top concentration of the series differs between compounds)
# Conditions: Tet-on RORgamma CHO cells, RORE-luciferase, 16 h; series mostly up to 92.4 µM; activity change, negative = inhibition: at the top concentration
# Procedure, shortened: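 Antagonist read-out: drop in luminescence (ONE-Glo) from an RORE-LUC reporter in CHO cells with doxycycline-inducible ROR-gamma; 2 hr compound pretreatment, 1 uM doxycycline, 16 hr incubation at 37 C.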
# Potency means the concentration at half of the fitted maximal effect.
Structure (SMILES),Potency,"activity change, negative = inhibition"
C#C[C@]1(O)CC[C@H]2[C@@H]3CCC4=Cc5oncc5C[C@]4(C)[C@H]3CC[C@@]21C,17.2 µM (active) and 16.8 µM (active),
c1ccc2sc(SSN3CCOCC3)nc2c1,19.3 µM (active) and 54.5 µM (active),
Nc1ncn([C@@H]2O[C@H](CO)[C@@H](O)[C@H]2O)c(=O)n1,1.72 µM (active) and 3.35 µM (active),
CN(C)c1nc(N(C)C)nc(N(C)C)n1,inactive,
CC(C)(C)NC(=O)[C@H]1CC[C@H]2[C@@H]3CC[C@H]4NC(=O)C=C[C@]4(C)[C@H]3CC[C@]12C,,-28.7% [at 42.5 µM] (inactive)
CCCCC(CC)COCC1CO1 (stereo not drawn),inactive,
COC(=O)Nc1nc2ccc(S(=O)c3ccccc3)cc2[nH]1 (stereo not drawn),,-3.11% [at 42.5 µM] (inactive)
CC(=O)Oc1ccccc1C(=O)Nc1ncc([N+](=O)[O-])s1,inactive,
c1cc(-c2ccncc2)ccn1,,1.25% (inactive)
OC[C@H]1O[C@@H]2O[C@H]3[C@H](O)[C@@H](O)[C@@H](O[C@H]4[C@H](O)[C@@H](O)[C@@H](O[C@H]5[C@H](O)[C@@H](O)[C@@H](O[C@H]6[C@H](O)[C@@H](O)[C@@H](O[C@H]7[C@H](O)[C@@H](O)[C@@H](O[C@H]8[C@H](O)[C@@H](O)[C@@H](O[C@H]1[C@H](O)[C@H]2O)O[C@@H]8CO)O[C@@H]7CO)O[C@@H]6CO)O[C@@H]5CO)O[C@@H]4CO)O[C@@H]3CO,inactive,
NC=O,inactive,
COC(=O)C1=C(C)NC(C)=C(C(=O)OCCN(C)Cc2ccccc2)C1c1cccc([N+](=O)[O-])c1 (stereo not drawn),30.5 µM (active) and 29.8 µM (active),
c1ccc2cc(Nc3ccc(Nc4ccc5ccccc5c4)cc3)ccc2c1,inactive,
O=C(Nc1ccc(Cl)cc1)Nc1ccc(Cl)c(Cl)c1,17.2 µM (active),
COC(C)COC(C)COC(C)CO (stereo not drawn),inactive,
CC(=O)CC/C=C(\C)CCC=C(C)C,inactive,
Nc1ccc(Nc2ccccc2)cc1,inactive and 27.3 µM (active),

Structure (SMILES),Potency,"activity change, negative = inhibition"
Nc1ncnc2nc[nH]c12,inactive,
CCCCOCCOCCO,inactive,
Cc1c(C(N)=O)cc([N+](=O)[O-])cc1[N+](=O)[O-],inactive,
CCC(C)c1ccccc1O (stereo not drawn),inactive,
Nc1ccccc1N,inactive,
CC(=O)C1(C)CC2=C(CCCC2(C)C)CC1C (stereo not drawn),inactive,
OC1CCCCCCCCCCC1,inactive,
CCCCc1oc2ccccc2c1C(=O)c1cc(I)c(OCCN(CC)CC)c(I)c1,19.5 µM (active) and 26.6 µM (active),
Cc1c(OCC(F)(F)F)ccnc1CS(=O)c1nc2ccccc2[nH]1 (stereo not drawn),inactive,
O=C(c1ccccc1)c1ccccc1O,,6.71% (inactive)
O=CCCCC=O,29.6 µM (active) and inactive,
NNc1ccc(C(=O)O)cc1,inactive,
O=Cc1ccccc1O,inactive,
Cc1cccc(N(C)C(=S)Oc2ccc3ccccc3c2)c1,inactive,
Cc1cc2nc3c(=O)[nH]c(=O)nc-3n(C[C@H](O)[C@H](O)[C@H](O)CO)c2cc1C,inactive,
COc1cccc2c1C(=O)c1c(O)c3c(c(O)c1C2=O)C[C@@](O)(C(=O)CO)C[C@@H]3O[C@H]1C[C@H](N)[C@H](O)[C@H](C)O1,,152% [at 42.5 µM] (inactive)
